Whole data set: some 39,000 sequences, median “fluorescence intensity (a.u.)” near 4,300, cut for the highest 2% near 39,000. The sample holds the highest values, similar sequences and a random draw of the others, so the mix is not that of the screen.

The assay concerns the target T1, OsSMF1 (Oryza sativa, UniProt Q6ZLB0 1-436).
T1 sequence: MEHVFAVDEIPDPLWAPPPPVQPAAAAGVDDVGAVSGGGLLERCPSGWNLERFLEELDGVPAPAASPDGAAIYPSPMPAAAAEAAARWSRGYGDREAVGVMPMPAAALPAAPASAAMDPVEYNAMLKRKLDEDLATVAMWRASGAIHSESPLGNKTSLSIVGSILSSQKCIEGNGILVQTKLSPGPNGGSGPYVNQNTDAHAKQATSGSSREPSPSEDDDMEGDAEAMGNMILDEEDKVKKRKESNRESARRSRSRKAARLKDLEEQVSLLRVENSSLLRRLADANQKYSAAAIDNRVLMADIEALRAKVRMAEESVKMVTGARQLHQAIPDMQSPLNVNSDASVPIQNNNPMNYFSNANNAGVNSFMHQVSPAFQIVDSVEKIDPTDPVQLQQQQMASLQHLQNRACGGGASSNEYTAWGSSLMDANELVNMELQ
The assay is described as follows: protein-binding microarray (RPBM); PBS, 2% BSA, 51.3 ng/ul salmon testes DNA, 50 uM zinc acetate, 200 nM TF, 25 C, 1 h; high values mean tight binding. Particulars: protein: recombinant; tags: N-terminal polyhistidine and DsRed monomer fusion (pET32a); chain copies: 2; label: CyDye5-dUTP incorporated in the synthesized complementary strand; 3' TTTTT single-stranded linker to array surface; dsDNA, one strand shown. The method, boiled down: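 The binding signal is fluorescence intensity per feature, in arbitrary units, read on an Axon 4000B scanner. Polyhistidine- and DsRed-tagged transcription factors (N-terminal fusions) from E. coli BL21-CodonPlus were purified on Ni–NTA and applied at 200 nM for 1 h at 25 °C to a double-stranded, BSA-blocked custom Agilent array in buffer with 50 µM zinc acetate.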
Regarding “AGATTTGTGCTCTGACCCACTTCACTCACTTAGTCTCTAGCGGAGTCACCTAGTGCAG”, the binding signal was 3630 fluorescence intensity (a.u.).

For the sequence “TGAGGATGCAAGAGAATCCTAAAAGGTAAGGCAGCATGCACGGAGTCACCTAGTGCAG”, the binding signal is 44100 fluorescence intensity (a.u.).

For “GGTGTCACGTAAGCGCCACGTCAGCGAACCGCCCTCCAAACGGAGTCACCTAGTGCAG”, the binding signal is 26600 fluorescence intensity (a.u.).

For “CCATTGATTGATTATCAGTGGGCGTAATCATCAGTCTAAACGGAGTCACCTAGTGCAG”, the binding signal was 42100 fluorescence intensity (a.u.).

Turning to “TCTATATTCTACTCAATGCTTGGTTCTAAATTGGCCTCAACGGAGTCACCTAGTGCAG”, the binding signal was 24700 fluorescence intensity (a.u.).

For “TCAGCTGCGTCACCCGAGTCCTCCACTCGTCTCCGCTATTCGGAGTCACCTAGTGCAG”, the binding signal is 5650 fluorescence intensity (a.u.).

Regarding “GTTATAAGACGTTTTGATTTTAGTCAAAGTCAAACTATTCCGGAGTCACCTAGTGCAG”, the binding signal was 32600 fluorescence intensity (a.u.).

For the sequence “GGCTCGCAGAAAGGCGGACGACAAGGGCTCAGCAGGGTCACGGAGTCACCTAGTGCAG”, the binding signal is 39500 fluorescence intensity (a.u.).

With “GTTCGCCGTGGATTTCTTTTCTTGCGTCAGTGATACTGATCGGAGTCACCTAGTGCAG”, the binding signal is 5040 fluorescence intensity (a.u.).

For the sequence “TAAATCGATCCTACGTCACATGACAGACTGGACCCTTGTCCGGAGTCACCTAGTGCAG”, the binding signal is 10900 fluorescence intensity (a.u.).

For “TTATAAATTAAATTTTATGTAATGAAAATAATATCATTGGCGGAGTCACCTAGTGCAG”, the binding signal was 3900 fluorescence intensity (a.u.).

As for “ACGGCTTCCTTACGTGGCACACGTAAGCCGTTGCTTGCTTCGGAGTCACCTAGTGCAG”, the binding signal is 35100 fluorescence intensity (a.u.).

On to “TTCGACACAGTCATACGTGAGTCGGATGGAGTTAGGTCTGCGGAGTCACCTAGTGCAG”, for which the binding signal is 4150 fluorescence intensity (a.u.).

With “GTAGCTGTTAAGTTCCATCTCGTCAGCAGCTGCCTGCAGACGGAGTCACCTAGTGCAG”, the binding signal is 3210 fluorescence intensity (a.u.).

Turning to “TCCAGTTGTGCGTGGAGATGTTGGTGAAGAGCTTCCGCTGCGGAGTCACCTAGTGCAG”, the binding signal is 4270 fluorescence intensity (a.u.).

For “ACTAGGATGTCACAACAGCCAAACCATCCATATACTGCCACGGAGTCACCTAGTGCAG”, the binding signal is 3170 fluorescence intensity (a.u.).

As for “GTAGGCGCCACGTGGCGCCACGTCAGCAAAACCGCCTCCTCGGAGTCACCTAGTGCAG”, the binding signal is 24000 fluorescence intensity (a.u.).

Turning to “CACGCCAACTAGGATGGATAGATGGGCCACATGTATTCCACGGAGTCACCTAGTGCAG”, the binding signal was 3530 fluorescence intensity (a.u.).

For the sequence “CACGCCGCCGCCCGTCGCGAGCTCCACGTCGAGCAGCAGCCGGAGTCACCTAGTGCAG”, the binding signal was 4920 fluorescence intensity (a.u.).

For the sequence “CCAGTTAGGCCCACGAGTAGGTGGAACGACCACCTCACGGCGGAGTCACCTAGTGCAG”, the binding signal is 3710 fluorescence intensity (a.u.).

For “AAGTAAATGTAGATAAGGCCGTGTAATAAAGGTTGCTAGTCGGAGTCACCTAGTGCAG”, the binding signal is 56800 fluorescence intensity (a.u.).

Consider “GGCAGGCTTGCACACAGGTGCAAAGATACGTGTGGCAGACCGGAGTCACCTAGTGCAG”, for which the binding signal was 3240 fluorescence intensity (a.u.).

“AATTTCAGTACTCAGTTCATTAAATTAATTAAAGAAAGGCCGGAGTCACCTAGTGCAG”: the binding signal is 51100 fluorescence intensity (a.u.).

In the case of “AGCAAAATCTACGCGATGACGCCACGTGACATGACATCGCCGGAGTCACCTAGTGCAG”, the binding signal is 5840 fluorescence intensity (a.u.).

Consider “TTAGACACGTAGGTGCCATGTCAGCCAAAACCACCGAGGGCGGAGTCACCTAGTGCAG”, for which the binding signal is 17100 fluorescence intensity (a.u.).

As to “TTAATACAAATCCGTTGCATCACACGAGTCATATGCTAGTCGGAGTCACCTAGTGCAG”, the binding signal is 5010 fluorescence intensity (a.u.).

As to “GTTGGAACAATTAATGTGCTGCAGGCAATAACAATCCAGTCGGAGTCACCTAGTGCAG”, the binding signal was 48700 fluorescence intensity (a.u.).

Take “CACTGTTTGATGCTAAAACATATTACGTGTGCCGTTCATACGGAGTCACCTAGTGCAG”: the binding signal is 3580 fluorescence intensity (a.u.).

As for “AAAATTGTTCAAAGGATGGCGTAACTTTGGCGTGGAATTACGGAGTCACCTAGTGCAG”, the binding signal was 3180 fluorescence intensity (a.u.).

Regarding “CCCAGGGAGGCCAAACTACAAAGGCGATGCTTTCTACACACGGAGTCACCTAGTGCAG”, the binding signal was 41500 fluorescence intensity (a.u.).

As for “GCGTGGAGTGGAGAGTGGAGAGGCATGGGAGGCATGGCAGCGGAGTCACCTAGTGCAG”, the binding signal was 42900 fluorescence intensity (a.u.).

On to “GACAAGCTCGGCACCAATCTCCACAGGAGCCGCATCAGGTCGGAGTCACCTAGTGCAG”, for which the binding signal was 3420 fluorescence intensity (a.u.).

Regarding “CAAGTACCCAACCCGCGTCGTCATCGTCGTCTTCCTACTTCGGAGTCACCTAGTGCAG”, the binding signal is 5510 fluorescence intensity (a.u.).

“GGAAGGAGACTGCTTGGTCACTAATTTAATCTGCTACTACCGGAGTCACCTAGTGCAG”: the binding signal was 3140 fluorescence intensity (a.u.).

Take “CTTTTCCCCGACTAAACACACCCATACTGTCAAAAGGTAACGGAGTCACCTAGTGCAG”: the binding signal was 26800 fluorescence intensity (a.u.).

For the sequence “AAACCCGGAGAGAGTGGTGTTCGTGGACGTCACCCCATTTCGGAGTCACCTAGTGCAG”, the binding signal was 4440 fluorescence intensity (a.u.).

As to “CCTCCGCCTTGTCCGCGTCCACGTCCACGGCCGCCGCCACCGGAGTCACCTAGTGCAG”, the binding signal was 6310 fluorescence intensity (a.u.).

In the case of “GCCGCGCCGTCCTGTGTGTGCGTGGCGCCAATGCATGCTACGGAGTCACCTAGTGCAG”, the binding signal is 3590 fluorescence intensity (a.u.).

On to “AGCATTTCCATCCACCACACGCGTACGTCCCCGTCACGCGCGGAGTCACCTAGTGCAG”, for which the binding signal was 7440 fluorescence intensity (a.u.).

Consider “CATAAATGAGATCCAGTGACGGCATGAGCATGTCCCAATTCGGAGTCACCTAGTGCAG”, for which the binding signal is 24900 fluorescence intensity (a.u.).

Regarding “CACCCGTGCGTAATCATGACGCCGGGGTGACGTCACCATCCGGAGTCACCTAGTGCAG”, the binding signal is 30200 fluorescence intensity (a.u.).

On to “TTTATCTAATTAAAATATATTTATAGCTGACTAATAGTCTCGGAGTCACCTAGTGCAG”, for which the binding signal is 3480 fluorescence intensity (a.u.).

In the case of “TTCTTTTCCCATGGCCTCTGACTATGACATTATTTAAACACGGAGTCACCTAGTGCAG”, the binding signal was 3440 fluorescence intensity (a.u.).

Consider “ACCAAATGACATGACTCACTTAGATCCTAATAGGACATCCCGGAGTCACCTAGTGCAG”, for which the binding signal was 4400 fluorescence intensity (a.u.).

For the sequence “AATCTATGCATATATATATATATATATATGTCTAGATTCACGGAGTCACCTAGTGCAG”, the binding signal was 3240 fluorescence intensity (a.u.).

Take “GGGCGGAGCGGGGCGGAGGGAGAGGAGGGAGAGGAGGGAGCGGAGTCACCTAGTGCAG”: the binding signal was 4920 fluorescence intensity (a.u.).

“TGATGGCCGGTGATCAGTGGCATGTGCATGTTATATTATTCGGAGTCACCTAGTGCAG”: the binding signal was 3260 fluorescence intensity (a.u.).

As for “GACACCACCGCCGCCGCCGTCCTCGTCATCTCCAGATCGCCGGAGTCACCTAGTGCAG”, the binding signal was 9120 fluorescence intensity (a.u.).

Consider “TGTTCATAAAAGTAAATGTGCGTGCGTGATTGTATTGTATCGGAGTCACCTAGTGCAG”, for which the binding signal is 12500 fluorescence intensity (a.u.).

Consider “ATAAAGAAGGGAGGCAGCGGGCGAGCTGTAAAGGAGTACACGGAGTCACCTAGTGCAG”, for which the binding signal was 32300 fluorescence intensity (a.u.).

As to “ACTGGAGCTAACCGCTGACGTGGCATTCCACGTAGGCAACCGGAGTCACCTAGTGCAG”, the binding signal was 42500 fluorescence intensity (a.u.).

Regarding “CGGACTGAGCTGCCTCGCCCGCCTCCGAGCAGTTGGGGAACGGAGTCACCTAGTGCAG”, the binding signal is 40900 fluorescence intensity (a.u.).

For the sequence “GCCGCGCCGCGCCGTGGCGTGGCGTGGCGTGGCGCGGCCACGGAGTCACCTAGTGCAG”, the binding signal is 6530 fluorescence intensity (a.u.).

Regarding “CAGAAGCGTCTACATACAATAGGATTGGGGCCTGCAAATCCGGAGTCACCTAGTGCAG”, the binding signal is 55500 fluorescence intensity (a.u.).
